# Laboratory results: PubChem BioAssay (Tox21)
# Where “and” joins values, the source holds several entries; their conditions need not be identical. Equal entries are not always repeated. Inconclusive results are not listed. Entries that show only a call come without a potency. Some structures have more than one record in an assay (separate samples or runs), and their calls can disagree. Calls of active or inactive are those of the source. Unless noted, calls follow the shape of the dose curve; as a rule, active = well fitted curve in the direction sought with a large enough effect in the repeat runs; inconclusive = weak or mixed curves; inactive = no such curve, though single readings can be large; an effect the other way counts as inactive or inconclusive.
# What was measured:
# [1] = Human pregnane X receptor (PXR) small molecule agonists, qHTS cell viability counter screen (AID 1346977); also: nearly all actives have a fitted effect of over 50% in size; also: potency is read from the fitted curve at half-maximal effect
# How it was run: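 PXR-Luc HepG2 cells (2,000/well, 5% charcoal-stripped FBS) preincubated 5 hr, then exposed to compounds 24 hr at 37 C. Viability read in the same wells by CellTiter-Fluor fluorescence, reagent added at 23 hr, 1 hr incubation.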
# [2] = Caspase-3/7 induction in HepG2 cells by small molecules, qHTS assay (AID 1346978); also: nearly all actives have a fitted effect of over 15% in size
# How it was run: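 Wild-type HepG2 cells (2,000/well) were settled 5 h at 37 C, 5% CO2, then exposed to compounds in DMSO for 17 h. Caspase-3/7 activity was read by luminescence 30 min after adding Caspase-Glo 3/7 reagent at room temperature.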
# [3] = Caspase-3/7 induction in CHO-K1 cells by small molecules, qHTS cell viability counter screen (AID 1346979); also: nearly all actives have a fitted effect of over 35% in size; also: potency is read from the fitted curve at half-maximal effect
# How it was run: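 Wild-type CHO-K1 cells (1,500/well) treated with compound after 5 h plating; after 16 h at 37C, viability read as CellTiter-Fluor fluorescence following 1 h reagent incubation, in the same wells as the caspase read.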
# [4] = Caspase-3/7 induction in HepG2 cells by small molecules, qHTS cell viability counter screen (AID 1346981); also: series mostly up to about 92 µM; nearly all actives have a fitted effect of over 30% in size
# How it was run: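 Treatment of HepG2 cells with DMSO-delivered compounds ran 16 hr at 37 C following a 5-hr pre-incubation of 2,000 cells/well. CellTiter-Fluor fluorescence, read after 1 hr, served as the viability measure in a qHTS format.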
# [5] = target: Nuclear receptor subfamily 1 group I member 2 (Homo sapiens) (UniProt O75469); assay: Human pregnane X receptor (PXR) small molecule agonists, qHTS assay (AID 1346982); also: nearly all actives have a fitted effect of over 35% in size; also: potency is read from the fitted curve at half-maximal effect
# How it was run: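 Stable HepG2 line reporting PXR-mediated CYP3A4 expression via luciferase. Treatment: 24 hr with compounds in DMSO at 37 C. Detection: ONE-Glo luminescence.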
# [6] = target: Nuclear receptor subfamily 1 group I member 2 (Rattus norvegicus) (UniProt Q9R1A7); assay: Rat pregnane X receptor (rPXR) activation by small molecules, qHTS assay (AID 1346983); settings: rPXR luciferase reporter cells, One-Glo luminescence, 24 h; stronger effect = higher value; also: nearly all actives have a fitted effect of over 20% in size
# How it was run: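 Cell-based rPXR luciferase reporter assay, 2,000 cells per well, rested 5hr at 37 C before compound addition in DMSO, then 24 hr at 37 C. One-Glo reagent was added and luminescence read after 30 min at room temperature.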
# [7] = target: Nuclear receptor subfamily 1 group I member 2 (Homo sapiens) (UniProt O75469); assay: CYP3A4 induction through human pregnane X receptor (PXR) by small molecules, qHTS assay (AID 1346984); also: nearly all actives have a fitted effect of over 40% in size; also: potency is read from the fitted curve at half-maximal effect
# How it was run: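 After 24 h at 37C with compound, DPX-2 cells (HepG2, co-transfected PXR response element and CYP3A4 promoter-luciferase) got 3uM final P450-Glo Luciferin-IPA for 3 h; One-Glo luminescence followed.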
# [8] = target: Nuclear receptor subfamily 1 group I member 2 (Homo sapiens) (UniProt O75469); assay: Human pregnane X receptor (PXR) activation by small molecules, qHTS assay (AID 1346985); also: nearly all actives have a fitted effect of over 40% in size; also: potency is read from the fitted curve at half-maximal effect
# How it was run: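 DPX-2 cells (HepG2 co-transfected with a PXR response element and a CYP3A4-promoter luciferase construct) were seeded at 2,000 per well, rested 5 hr at 37C, then exposed to DMSO-dissolved compounds for 24 hr. Activation was read as luciferase luminescence.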
# [9] = target: Acetylcholinesterase (Homo sapiens) (UniProt P22303); assay: Acetylcholinesterase (AChE) small molecule antagonists: colormetric cell-based qHTS assay (AID 1347395; calls by dose curve; also: nearly all actives have a fitted effect of over 30% in size; also: potency is read from the fitted curve at half-maximal effect)
# How it was run: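 SH-SY5Y cells attached overnight, exposed to compound 30 min at 37 C, then given DTNB/acetylthiocholine; after 90 min at 37 C, colorimetric thiocholine read gives cellular AChE activity.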
# [10] = target: Acetylcholinesterase (Homo sapiens) (UniProt P22303); assay: Acetylcholinesterase (AChE) small molecule antagonists: enzyme-based qHTS assay (AID 1347397; calls by dose curve; also: nearly all actives have a fitted effect of over 55% in size); settings: Potency: AChE enzyme activity inhibition; outcome: AChE enzyme activity inhibition
# How it was run: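 Compound or DMSO vehicle was pin-transferred onto recombinant human AChE (50 mU/mL as dispensed) and left 30 min at room temperature. Acetylthiocholine with DTNB then started the reaction, read colorimetrically 10 min later.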
# [11] = target: Acetylcholinesterase (Homo sapiens) (UniProt P22303); assay: Acetylcholinesterase (AChE) small molecule antagonists: fluorescence cell-based qHTS assay (AID 1347398; calls by dose curve; also: nearly all actives have a fitted effect of over 50% in size; also: potency is read from the fitted curve at half-maximal effect); settings: Potency: AChE activity; outcome: AChE activity
# How it was run: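 Using neuroblastoma SH-SY5Y cells as the enzyme source, test chemicals are preincubated 30 min at 37 C; AChE-driven acetylthiocholine cleavage is then quantified by thiocholine-dependent Thiolite Green fluorescence after 40 min at room temperature.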
# [12] = target: Acetylcholinesterase (Homo sapiens) (UniProt P22303); assay: Acetylcholinesterase (AChE) small molecule antagonists: enzyme-based qHTS assay with human liver microsomes (AID 1347399; calls by dose curve; also: nearly all actives have a fitted effect of over 60% in size; also: potency is read from the fitted curve at half-maximal effect); settings: Potency: qHTS inhibition; outcome: qHTS inhibition
# How it was run: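 Recombinant human AChE (50 mU/mL in the enzyme mix) and human liver microsomes (0.25 mg/mL final) were preincubated with compound and NADPH (0.25 mg/mL final) for 30 min at 37 C. Acetylthiocholine/DTNB was then added; thiocholine was read colorimetrically after 10 min at room temperature.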
# [13] = target: Cytochrome P450 2C19 (Homo sapiens) (UniProt P33261); assay: Cytochrome P450 Family 2 Subfamily C Member 19 (CYP2C19) small molecule antagonists: luciferase reporter qHTS assay (AID 1671197); also: nearly all actives have a fitted effect of over 65% in size; also: potency is read from the fitted curve at half-maximal effect
# How it was run: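 CYP2C19 P450-Glo, 1536-well qHTS. Cpd + enzyme/proluciferin substrate 10 min RT; + NADPH regen, 37C 1 h; stop with luciferin detection reagent, 20 min RT, luminescence (RLU). Pos ctrl ketoconazole.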
# [14] = target: Cytochrome P450 1A2 (Homo sapiens) (UniProt P05177); assay: Cytochrome P450 Family 1 Subfamily A Member 2 (CYP1A2) small molecule antagonists: luciferase reporter qHTS assay (AID 1671199); also: nearly all actives have a fitted effect of over 50% in size; also: potency is read from the fitted curve at half-maximal effect
# How it was run: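 Read-out is luminescence from luciferin detection reagent (20 min) proportional to CYP1A2 activity; compounds in DMSO preincubated 10 min with enzyme and proluciferin substrate, then NADPH regeneration solution, 1 h, room temperature.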
# [15] = target: Voltage-gated inwardly rectifying potassium channel KCNH2 (Homo sapiens) (UniProt Q12809); assay: Human Ether-a-go-go-Related Gene (hERG) channel small molecule antagonists: fluorescence cell-based qHTS assay (AID 1671200);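 also: hERG-expressing U2OS cells given a thallium stimulus after FluxOR II dye loading; series mostly up to about 77 µM; nearly all actives have a fitted effect of over 50% in size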
# How it was run: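 hERG-U2OS cells plated overnight at 37 C, loaded with FluxOR II dye 1 h at RT in dark; after 10 min, thallium stimulus added. Fluorescence (480/540 nm) read kinetically for 2 min at 1 s intervals.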
# [16] = Caspase-3/7 induction in CHO-K1 cells by small molecules, qHTS assay (AID 1346980); also: nearly all actives have a fitted effect of over 15% in size
# How it was run: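 Wild-type cells were seeded at 1,500 per well and settled 5 hr at 37 C, 5% CO2, then exposed to DMSO-dissolved compounds for 17 hr. Caspase-Glo 3/7 reagent was added, and luminescence was read after 30min at room temperature.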
# [17] = target: Cytochrome P450 2D6 (Homo sapiens) (UniProt P10635); assay: Cytochrome P450 Family 2 Subfamily D Member 6 (CYP2D6) small molecule antagonists: luciferase reporter qHTS assay (AID 1671196); also: nearly all actives have a fitted effect of over 50% in size; also: potency is read from the fitted curve at half-maximal effect
# How it was run: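 Chemicals tested for interference with CYP2D6 activity; proluciferin substrate, NADPH regeneration, 1 h at room temperature, luminescent detection.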
# [18] = target: Cytochrome P450 2C9 (Homo sapiens) (UniProt P11712); assay: Cytochrome P450 Family 2 Subfamily C Member 9 (CYP2C9) small molecule antagonists: luciferase reporter qHTS assay (AID 1671198)
# How it was run: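 CYP2C9 activity was measured with a P450-Glo proluciferin substrate. Enzyme–substrate mix was held with compound for 10 min at room temperature, then NADPH regeneration solution was added for 1 h at 37C. Luciferin product was read as luminescence.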
# [19] = target: Cytochrome P450 3A4 (Homo sapiens) (UniProt P08684); assay: Cytochrome P450 Family 3 Subfamily A Member 4 (CYP3A4) small molecule antagonists: luciferase reporter qHTS assay (AID 1671201); also: nearly all actives have a fitted effect of over 50% in size; also: potency is read from the fitted curve at half-maximal effect
# How it was run: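 P450-Glo CYP3A4 luminescent assay: compounds preincubated 10 min at room temperature with enzyme and proluciferin substrate, NADPH regeneration added, 1 h room-temperature reaction, stopped with luciferin detection reagent; luminescence read after 20 min. Ketoconazole positive control.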
# Sequence of Nuclear receptor subfamily 1 group I member 2 (Rattus norvegicus) (Q9R1A7 whole entry, looked up): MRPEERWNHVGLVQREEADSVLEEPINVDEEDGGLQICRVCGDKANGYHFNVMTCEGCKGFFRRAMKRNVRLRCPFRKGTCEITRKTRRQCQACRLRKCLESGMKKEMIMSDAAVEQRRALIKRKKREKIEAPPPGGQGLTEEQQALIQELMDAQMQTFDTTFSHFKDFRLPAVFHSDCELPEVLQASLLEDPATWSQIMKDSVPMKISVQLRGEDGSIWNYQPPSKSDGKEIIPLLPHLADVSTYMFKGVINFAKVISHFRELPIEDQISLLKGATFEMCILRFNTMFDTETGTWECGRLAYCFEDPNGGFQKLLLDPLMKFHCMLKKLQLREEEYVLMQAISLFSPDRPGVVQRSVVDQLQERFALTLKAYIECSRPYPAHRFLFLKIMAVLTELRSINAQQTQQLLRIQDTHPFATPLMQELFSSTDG
# Sequence of Voltage-gated inwardly rectifying potassium channel KCNH2 (Homo sapiens) (Q12809 whole entry, looked up): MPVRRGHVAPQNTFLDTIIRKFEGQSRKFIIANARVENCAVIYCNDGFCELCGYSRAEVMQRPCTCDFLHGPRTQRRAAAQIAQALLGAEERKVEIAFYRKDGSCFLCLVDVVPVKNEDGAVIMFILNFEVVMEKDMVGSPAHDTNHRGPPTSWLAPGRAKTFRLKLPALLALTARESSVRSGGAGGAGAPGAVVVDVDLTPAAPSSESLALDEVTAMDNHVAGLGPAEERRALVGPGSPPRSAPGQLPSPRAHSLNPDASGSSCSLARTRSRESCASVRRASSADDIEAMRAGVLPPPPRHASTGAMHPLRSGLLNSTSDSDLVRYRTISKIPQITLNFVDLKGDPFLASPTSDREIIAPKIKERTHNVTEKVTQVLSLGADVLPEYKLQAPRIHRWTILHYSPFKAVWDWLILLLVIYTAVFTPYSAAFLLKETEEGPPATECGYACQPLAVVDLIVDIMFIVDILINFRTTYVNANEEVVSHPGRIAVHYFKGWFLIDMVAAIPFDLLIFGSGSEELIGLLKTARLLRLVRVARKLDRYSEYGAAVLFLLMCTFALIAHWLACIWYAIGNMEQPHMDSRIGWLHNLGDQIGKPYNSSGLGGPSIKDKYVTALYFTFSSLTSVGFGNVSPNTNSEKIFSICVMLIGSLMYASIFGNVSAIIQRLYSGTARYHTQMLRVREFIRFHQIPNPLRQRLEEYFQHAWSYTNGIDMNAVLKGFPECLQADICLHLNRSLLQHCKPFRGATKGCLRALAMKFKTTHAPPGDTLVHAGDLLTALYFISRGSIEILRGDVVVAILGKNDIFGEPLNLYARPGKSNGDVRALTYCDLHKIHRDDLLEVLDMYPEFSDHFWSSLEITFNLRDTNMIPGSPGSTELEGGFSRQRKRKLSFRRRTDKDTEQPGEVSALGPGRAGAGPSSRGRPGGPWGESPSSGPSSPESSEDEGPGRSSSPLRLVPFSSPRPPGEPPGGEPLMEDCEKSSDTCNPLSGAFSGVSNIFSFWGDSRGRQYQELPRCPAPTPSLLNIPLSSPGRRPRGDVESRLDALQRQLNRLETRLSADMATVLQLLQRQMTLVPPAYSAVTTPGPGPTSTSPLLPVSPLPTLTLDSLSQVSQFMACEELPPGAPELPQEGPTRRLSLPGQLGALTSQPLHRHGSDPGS
# Sequence of Cytochrome P450 2C9 (Homo sapiens) (P11712 whole entry, looked up): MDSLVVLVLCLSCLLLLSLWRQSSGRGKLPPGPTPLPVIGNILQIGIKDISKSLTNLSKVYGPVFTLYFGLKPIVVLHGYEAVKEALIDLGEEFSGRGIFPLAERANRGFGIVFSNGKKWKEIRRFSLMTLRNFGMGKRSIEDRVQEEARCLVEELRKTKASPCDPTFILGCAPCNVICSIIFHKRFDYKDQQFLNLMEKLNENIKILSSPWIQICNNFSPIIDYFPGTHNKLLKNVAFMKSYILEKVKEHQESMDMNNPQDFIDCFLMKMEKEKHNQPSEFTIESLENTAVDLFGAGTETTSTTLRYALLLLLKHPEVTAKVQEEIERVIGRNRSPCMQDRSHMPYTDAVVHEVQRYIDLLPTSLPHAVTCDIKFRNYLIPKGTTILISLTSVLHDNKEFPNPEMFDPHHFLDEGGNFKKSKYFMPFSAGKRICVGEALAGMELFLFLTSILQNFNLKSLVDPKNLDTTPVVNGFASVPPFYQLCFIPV
# Sequence of Cytochrome P450 2D6 (Homo sapiens) (P10635 whole entry, looked up): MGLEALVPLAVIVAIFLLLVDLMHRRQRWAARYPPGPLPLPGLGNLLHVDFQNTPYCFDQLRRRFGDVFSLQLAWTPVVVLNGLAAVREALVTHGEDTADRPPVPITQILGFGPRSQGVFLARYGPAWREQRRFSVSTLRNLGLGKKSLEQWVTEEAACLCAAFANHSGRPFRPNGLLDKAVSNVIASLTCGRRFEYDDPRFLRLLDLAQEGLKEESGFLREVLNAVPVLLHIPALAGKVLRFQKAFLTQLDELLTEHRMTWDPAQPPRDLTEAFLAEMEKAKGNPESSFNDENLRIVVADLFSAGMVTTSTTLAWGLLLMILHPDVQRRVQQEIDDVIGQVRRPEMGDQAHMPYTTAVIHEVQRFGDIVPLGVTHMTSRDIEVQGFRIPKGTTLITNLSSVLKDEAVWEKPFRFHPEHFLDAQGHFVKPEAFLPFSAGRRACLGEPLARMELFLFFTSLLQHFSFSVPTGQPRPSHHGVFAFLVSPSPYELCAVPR
# Sequence of Nuclear receptor subfamily 1 group I member 2 (Homo sapiens) (O75469 whole entry, looked up): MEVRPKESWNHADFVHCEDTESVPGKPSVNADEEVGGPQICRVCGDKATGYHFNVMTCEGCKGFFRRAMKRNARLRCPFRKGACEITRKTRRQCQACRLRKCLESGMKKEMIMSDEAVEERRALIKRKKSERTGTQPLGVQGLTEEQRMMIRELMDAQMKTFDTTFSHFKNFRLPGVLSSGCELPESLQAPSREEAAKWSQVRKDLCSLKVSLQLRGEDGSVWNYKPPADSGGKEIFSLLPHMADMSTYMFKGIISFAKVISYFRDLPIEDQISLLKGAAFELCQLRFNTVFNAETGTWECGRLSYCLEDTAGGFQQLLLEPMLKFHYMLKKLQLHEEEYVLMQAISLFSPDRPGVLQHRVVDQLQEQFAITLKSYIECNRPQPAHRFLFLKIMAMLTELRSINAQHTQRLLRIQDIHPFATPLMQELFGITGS
# Sequence of Cytochrome P450 3A4 (Homo sapiens) (P08684 whole entry, looked up): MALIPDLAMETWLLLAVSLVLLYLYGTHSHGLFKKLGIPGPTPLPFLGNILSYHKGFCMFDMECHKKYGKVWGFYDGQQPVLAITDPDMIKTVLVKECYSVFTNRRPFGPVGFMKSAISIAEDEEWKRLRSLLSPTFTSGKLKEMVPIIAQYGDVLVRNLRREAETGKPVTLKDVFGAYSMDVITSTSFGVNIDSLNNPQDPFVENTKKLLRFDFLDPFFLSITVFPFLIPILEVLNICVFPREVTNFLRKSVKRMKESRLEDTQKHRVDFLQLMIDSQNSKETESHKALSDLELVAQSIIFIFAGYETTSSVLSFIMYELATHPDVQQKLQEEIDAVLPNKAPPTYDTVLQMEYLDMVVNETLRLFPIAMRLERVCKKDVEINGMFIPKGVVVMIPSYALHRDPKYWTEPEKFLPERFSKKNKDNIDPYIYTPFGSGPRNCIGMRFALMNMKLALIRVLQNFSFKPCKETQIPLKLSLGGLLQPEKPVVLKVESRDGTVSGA
# Sequence of Acetylcholinesterase (Homo sapiens) (P22303 whole entry, looked up): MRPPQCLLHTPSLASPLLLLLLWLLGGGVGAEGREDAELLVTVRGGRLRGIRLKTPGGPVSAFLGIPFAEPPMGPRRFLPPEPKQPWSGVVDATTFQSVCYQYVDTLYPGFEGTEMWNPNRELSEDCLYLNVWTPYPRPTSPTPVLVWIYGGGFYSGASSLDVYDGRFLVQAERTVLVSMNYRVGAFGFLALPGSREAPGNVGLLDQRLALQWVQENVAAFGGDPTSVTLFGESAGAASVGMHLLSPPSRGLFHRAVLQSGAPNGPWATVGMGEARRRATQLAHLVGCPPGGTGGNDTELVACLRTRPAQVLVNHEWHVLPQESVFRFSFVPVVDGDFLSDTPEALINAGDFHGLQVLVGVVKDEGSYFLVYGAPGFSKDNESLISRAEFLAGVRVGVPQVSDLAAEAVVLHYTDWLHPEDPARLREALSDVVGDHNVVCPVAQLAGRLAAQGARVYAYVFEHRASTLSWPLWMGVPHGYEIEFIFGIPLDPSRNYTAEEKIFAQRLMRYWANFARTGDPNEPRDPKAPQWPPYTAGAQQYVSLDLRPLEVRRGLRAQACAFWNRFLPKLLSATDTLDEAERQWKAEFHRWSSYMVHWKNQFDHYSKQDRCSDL
# Sequence of Cytochrome P450 2C19 (Homo sapiens) (P33261 whole entry, looked up): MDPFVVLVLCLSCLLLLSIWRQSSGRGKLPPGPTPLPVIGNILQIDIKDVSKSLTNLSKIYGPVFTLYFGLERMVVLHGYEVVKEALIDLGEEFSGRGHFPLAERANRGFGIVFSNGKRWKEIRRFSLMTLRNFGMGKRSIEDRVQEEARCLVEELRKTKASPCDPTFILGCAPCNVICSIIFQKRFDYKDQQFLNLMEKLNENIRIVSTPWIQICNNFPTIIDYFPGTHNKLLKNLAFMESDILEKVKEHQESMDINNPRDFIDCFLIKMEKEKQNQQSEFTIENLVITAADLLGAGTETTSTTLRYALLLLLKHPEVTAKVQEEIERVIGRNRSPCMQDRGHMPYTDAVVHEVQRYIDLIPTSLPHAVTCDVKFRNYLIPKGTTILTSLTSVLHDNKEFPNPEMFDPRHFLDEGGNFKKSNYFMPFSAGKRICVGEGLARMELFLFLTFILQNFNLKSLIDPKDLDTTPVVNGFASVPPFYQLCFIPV
Compound,Potency [1],outcome [2],Potency [3],Potency [4],Potency [5],max activation [6],Potency [7],Potency [8],Potency [9],Potency [10],Potency [11],Potency [12],Potency [13],Potency [14],Potency [15],outcome [16],Potency [17],Potency [18],Potency [19]
CC1=C2[C@H]3OC(=O)[C@@H](C)[C@@H]3CC[C@@]2(C)C=CC1=O,inactive,inactive,inactive,inactive,7.5 µM (active),8.61% (inactive),11.2 µM (active),2.82 µM (active),inactive,inactive,inactive,inactive,inactive,inactive,inactive,,,,
ClCOCCl,inactive,inactive,inactive,inactive,,,,,inactive,inactive,inactive,inactive,inactive,,inactive,inactive,inactive,inactive,
COC(=O)[C@@H](N)CCCN/C(N)=N/[N+](=O)[O-],inactive,inactive,inactive,inactive,,0.511% (inactive),,,inactive,inactive,,inactive,inactive,inactive,inactive,inactive,inactive,,
O=C(Cl)OCc1ccccc1,inactive,inactive,inactive,inactive,inactive,,,,inactive,inactive,inactive,inactive,,,inactive,,inactive,inactive,
N#CC(Br)(Br)C(N)=O,inactive,inactive,61.1 µM (active),inactive,,,,,,,,,,inactive,inactive,inactive,71 µM (active),,inactive
Cc1ccc(-c2nc3ccc(C)cn3c2CC(=O)N(C)C)cc1,inactive,inactive,inactive,,23.7 µM (active),1.42% (inactive),inactive,inactive,inactive,,inactive,inactive,inactive,27.5 µM (active),inactive,inactive,,,
C[C@H](CN1CCOCC1)C(C(=O)N1CCCC1)(c1ccccc1)c1ccccc1,83.4 µM (active),inactive,inactive,inactive,,,,,inactive,inactive,,inactive,96.9 µM (active),inactive,inactive,inactive,43.3 µM (active),,
CC[C@H](N)c1ccccc1,inactive,inactive,inactive,inactive,,,,,inactive,inactive,inactive,inactive,63.3 µM (active),,inactive,inactive,35.6 µM (active),,31.7 µM (active)
CCN(CCO)CCO,inactive,inactive,inactive,inactive,,,,,inactive,inactive,inactive,inactive,inactive,inactive,inactive,inactive,inactive,,
CC(C)(C)c1cc(O)ccc1O,inactive,inactive,43.3 µM (active) and 61.1 µM (active),inactive,,-1.85% (inactive),,,,,,inactive,39.9 µM (active) and 56.4 µM (active),39.9 µM (active),inactive,inactive,63.3 µM (active) and inactive,,
CNC(=O)O/N=C(/CSC)C(C)(C)C,inactive,inactive,inactive,inactive,,,,,1.59 µM (active),,0.142 µM (active),11.2 µM (active),20 µM (active),,inactive,inactive,inactive,inactive,
CCN(CCO)CCn1c(Cc2ccccc2)nc2c1c(=O)n(C)c(=O)n2C,inactive,inactive,inactive,inactive,inactive,,,,inactive,inactive,inactive,inactive,inactive,inactive,inactive,,inactive,inactive,inactive
CC(C)(C1CCC(O)CC1)C1CCC(O)CC1 (stereo not given),inactive,inactive,inactive,inactive,,,,,inactive,inactive,inactive,inactive,71 µM (active),inactive,inactive,inactive,inactive,,
CCN[C@@H](C)Cc1cccc(C(F)(F)F)c1,inactive,inactive,inactive,inactive,,,,,inactive,,inactive,inactive,inactive,,inactive,inactive,2.45 µM (active),,
COc1cccc([C@@]2(O)CCCC[C@@H]2CN(C)C)c1,inactive,inactive,inactive,inactive,inactive,-2.97% (inactive),inactive,inactive,inactive,inactive,inactive,inactive,inactive,inactive,inactive,,,inactive,inactive
CCOC(=O)COc1ccc(Cl)cc1Cl,inactive,inactive,inactive,inactive,inactive,,,,inactive,inactive,inactive,inactive,22.4 µM (active),31.7 µM (active),inactive,,inactive,,inactive
OCC(Cl)CCl (stereo not given),inactive,inactive,inactive,inactive,inactive,,,,inactive,inactive,inactive,inactive,70.1 µM (active),39.4 µM (active),inactive,,inactive,,inactive
Clc1nc(Cl)nc(Nc2ccccc2Cl)n1,inactive,inactive,inactive,inactive,,,,,inactive,inactive,inactive,inactive,79.6 µM (active),inactive,inactive,inactive,inactive,,inactive
